What all share (test): DAPPL (digital affinity profiling via proximity ligation, sequencing); 10 mM Tris-HCl pH 7.5, 50 mM NaCl, 1 mM DTT, 4% glycerol, room temperature, 30 min; GST-TFs on glutathione beads, 16-mer random dsDNA library, 0.1% formaldehyde crosslink after washing; high values mean tight binding
Assay [1] concerns the target T1, FEV (Homo sapiens, UniProt Q99581 1-238).
T1 sequence: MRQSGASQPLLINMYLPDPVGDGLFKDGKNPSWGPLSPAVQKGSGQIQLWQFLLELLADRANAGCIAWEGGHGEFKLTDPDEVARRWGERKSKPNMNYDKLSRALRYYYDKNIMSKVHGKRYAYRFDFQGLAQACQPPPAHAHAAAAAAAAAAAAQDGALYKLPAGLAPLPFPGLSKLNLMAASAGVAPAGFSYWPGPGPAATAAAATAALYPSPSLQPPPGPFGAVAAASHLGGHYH
The settings on record: protein: recombinant; tags: N-terminal GST; dsDNA, one strand shown. The method, boiled down:
(§1)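 Human transcription factors fused to GST were expressed in yeast, captured on glutathione beads, given DNA barcodes and pooled with a GST-only negative control. Pools were incubated with 200 nmole of a 16-mer random double-stranded DNA library in Tris/NaCl/DTT/glycerol buffer at room temperature for 30 min. They were then washed, crosslinked with 0.1% formaldehyde, proximity-ligated (BsaI/T4 ligase, 1 h, 37 °C), PCR-amplified and sequenced on an Illumina NextSeq500. Binding signal is each 6-mer's read frequency for a factor divided by its frequency for the GST control.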

Assay [2] deals with ETV5 (Homo sapiens, UniProt P41161 1-510). The following applies: protein: recombinant; tags: N-terminal GST; dsDNA, one strand shown. The gist of the method: as §1
Chain of ETV5 (P41161 whole entry): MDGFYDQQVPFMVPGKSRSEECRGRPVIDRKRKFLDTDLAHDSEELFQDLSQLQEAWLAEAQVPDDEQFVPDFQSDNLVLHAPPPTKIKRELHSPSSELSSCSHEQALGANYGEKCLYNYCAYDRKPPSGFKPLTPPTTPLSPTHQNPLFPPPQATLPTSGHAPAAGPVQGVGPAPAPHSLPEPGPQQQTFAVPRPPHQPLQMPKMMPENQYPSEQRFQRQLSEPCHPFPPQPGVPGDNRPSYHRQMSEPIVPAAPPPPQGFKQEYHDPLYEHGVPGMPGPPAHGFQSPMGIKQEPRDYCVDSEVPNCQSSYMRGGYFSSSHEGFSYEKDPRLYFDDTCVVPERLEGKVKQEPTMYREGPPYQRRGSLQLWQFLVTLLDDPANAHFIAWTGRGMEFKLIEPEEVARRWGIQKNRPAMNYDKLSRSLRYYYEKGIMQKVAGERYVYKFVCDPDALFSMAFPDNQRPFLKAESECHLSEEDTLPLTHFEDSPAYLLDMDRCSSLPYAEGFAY
In assay [3] the target is HSF1 (Homo sapiens, UniProt Q00613 1-529). The following applies: protein: recombinant; tags: N-terminal GST; chain copies: 3; dsDNA, one strand shown. The method, boiled down:
as §1

Assay [4] deals with T2, SPIC (Homo sapiens, UniProt Q8N5J4 1-248).
T2 sequence: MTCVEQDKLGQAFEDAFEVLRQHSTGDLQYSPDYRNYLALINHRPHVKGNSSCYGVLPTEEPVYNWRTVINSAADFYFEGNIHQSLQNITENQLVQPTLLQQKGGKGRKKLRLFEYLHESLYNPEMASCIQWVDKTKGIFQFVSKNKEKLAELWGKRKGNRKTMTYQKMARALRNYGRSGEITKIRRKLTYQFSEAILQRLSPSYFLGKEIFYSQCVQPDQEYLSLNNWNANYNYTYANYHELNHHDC
The following applies: protein: recombinant; tags: N-terminal GST; dsDNA, one strand shown. The method, boiled down:
as §1

In assay [5] the target is ELF4 (Homo sapiens, UniProt Q99607 1-663). The settings on record: protein: recombinant; tags: N-terminal GST; dsDNA, one strand shown. The gist of the method:
as §1

The target of assay [6] is T3, ELK4 (Homo sapiens, UniProt P28324-2 1-405).
T3 sequence: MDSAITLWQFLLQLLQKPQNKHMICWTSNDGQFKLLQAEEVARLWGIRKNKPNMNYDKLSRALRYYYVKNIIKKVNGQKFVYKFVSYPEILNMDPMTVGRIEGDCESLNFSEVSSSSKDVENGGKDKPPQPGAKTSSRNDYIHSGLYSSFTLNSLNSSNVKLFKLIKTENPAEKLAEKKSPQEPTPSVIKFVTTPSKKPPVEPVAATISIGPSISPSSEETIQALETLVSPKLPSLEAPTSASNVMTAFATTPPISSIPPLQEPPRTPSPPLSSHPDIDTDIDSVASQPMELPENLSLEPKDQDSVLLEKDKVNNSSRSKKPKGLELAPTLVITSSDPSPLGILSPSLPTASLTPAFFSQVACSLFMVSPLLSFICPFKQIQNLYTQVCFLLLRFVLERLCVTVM
The settings on record: protein: recombinant; tags: N-terminal GST; dsDNA, one strand shown. The method, boiled down:
as §1

Assay [7] concerns the target T4, ETV2 (Homo sapiens, UniProt O00321 1-342).
T4 sequence: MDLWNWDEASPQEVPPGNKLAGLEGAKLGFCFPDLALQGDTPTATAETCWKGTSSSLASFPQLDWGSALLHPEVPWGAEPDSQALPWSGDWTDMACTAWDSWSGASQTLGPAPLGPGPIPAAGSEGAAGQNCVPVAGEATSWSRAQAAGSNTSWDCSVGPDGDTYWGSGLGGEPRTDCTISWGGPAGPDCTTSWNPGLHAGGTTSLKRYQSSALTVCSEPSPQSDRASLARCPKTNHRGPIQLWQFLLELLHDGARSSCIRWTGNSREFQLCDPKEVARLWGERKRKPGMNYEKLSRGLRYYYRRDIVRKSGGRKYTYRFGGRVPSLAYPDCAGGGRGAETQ
The following applies: protein: recombinant; tags: N-terminal GST; dsDNA, one strand shown. The gist of the method: as §1

Assay [8] deals with T5, ELF3 (Homo sapiens, UniProt P78545 1-371).
T5 sequence: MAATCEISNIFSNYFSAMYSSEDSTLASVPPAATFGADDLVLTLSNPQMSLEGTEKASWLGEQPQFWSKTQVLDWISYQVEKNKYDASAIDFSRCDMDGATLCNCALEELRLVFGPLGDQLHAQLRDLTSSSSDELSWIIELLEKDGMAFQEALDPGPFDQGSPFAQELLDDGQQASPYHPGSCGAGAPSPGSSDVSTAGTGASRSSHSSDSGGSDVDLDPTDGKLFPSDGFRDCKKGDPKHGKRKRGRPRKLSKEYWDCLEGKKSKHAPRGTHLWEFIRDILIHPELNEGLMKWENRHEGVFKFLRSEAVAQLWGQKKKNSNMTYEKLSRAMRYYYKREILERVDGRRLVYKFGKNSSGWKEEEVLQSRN
The settings on record: protein: recombinant; tags: N-terminal GST; dsDNA, one strand shown. The gist of the method: as §1

Assay [9] deals with ETV1 (Homo sapiens, UniProt P50549 1-477). The settings on record: protein: recombinant; tags: N-terminal GST; dsDNA, one strand shown. The method, boiled down: as §1
Chain of ETV1 (P50549 whole entry): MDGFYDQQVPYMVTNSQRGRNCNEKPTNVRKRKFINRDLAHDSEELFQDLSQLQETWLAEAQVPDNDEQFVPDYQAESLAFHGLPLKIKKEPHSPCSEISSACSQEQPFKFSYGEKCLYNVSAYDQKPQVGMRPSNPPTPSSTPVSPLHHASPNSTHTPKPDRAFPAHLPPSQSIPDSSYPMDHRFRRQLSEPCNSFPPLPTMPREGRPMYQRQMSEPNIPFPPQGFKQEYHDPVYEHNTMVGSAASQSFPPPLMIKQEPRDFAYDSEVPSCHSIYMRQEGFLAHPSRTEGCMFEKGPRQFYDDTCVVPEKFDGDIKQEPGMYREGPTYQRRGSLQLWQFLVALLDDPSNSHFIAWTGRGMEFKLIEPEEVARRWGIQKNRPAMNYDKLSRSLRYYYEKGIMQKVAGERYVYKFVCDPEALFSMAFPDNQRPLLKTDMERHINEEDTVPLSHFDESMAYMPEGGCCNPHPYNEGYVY

Chain of HSF1 (Q00613 whole entry): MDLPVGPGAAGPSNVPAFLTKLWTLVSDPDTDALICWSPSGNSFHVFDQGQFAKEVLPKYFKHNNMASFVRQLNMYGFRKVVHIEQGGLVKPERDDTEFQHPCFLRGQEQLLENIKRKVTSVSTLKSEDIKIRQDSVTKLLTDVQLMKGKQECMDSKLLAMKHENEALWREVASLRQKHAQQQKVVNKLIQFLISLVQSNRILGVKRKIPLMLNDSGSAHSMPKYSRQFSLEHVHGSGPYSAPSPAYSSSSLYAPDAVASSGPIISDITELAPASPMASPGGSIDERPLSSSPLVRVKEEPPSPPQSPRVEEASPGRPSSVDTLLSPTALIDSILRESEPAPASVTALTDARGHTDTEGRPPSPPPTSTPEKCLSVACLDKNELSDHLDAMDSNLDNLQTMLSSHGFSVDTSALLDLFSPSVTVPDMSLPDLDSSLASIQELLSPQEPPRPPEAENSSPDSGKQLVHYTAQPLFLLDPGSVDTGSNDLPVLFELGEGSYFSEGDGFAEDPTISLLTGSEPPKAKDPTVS
Chain of ELF4 (Q99607 whole entry): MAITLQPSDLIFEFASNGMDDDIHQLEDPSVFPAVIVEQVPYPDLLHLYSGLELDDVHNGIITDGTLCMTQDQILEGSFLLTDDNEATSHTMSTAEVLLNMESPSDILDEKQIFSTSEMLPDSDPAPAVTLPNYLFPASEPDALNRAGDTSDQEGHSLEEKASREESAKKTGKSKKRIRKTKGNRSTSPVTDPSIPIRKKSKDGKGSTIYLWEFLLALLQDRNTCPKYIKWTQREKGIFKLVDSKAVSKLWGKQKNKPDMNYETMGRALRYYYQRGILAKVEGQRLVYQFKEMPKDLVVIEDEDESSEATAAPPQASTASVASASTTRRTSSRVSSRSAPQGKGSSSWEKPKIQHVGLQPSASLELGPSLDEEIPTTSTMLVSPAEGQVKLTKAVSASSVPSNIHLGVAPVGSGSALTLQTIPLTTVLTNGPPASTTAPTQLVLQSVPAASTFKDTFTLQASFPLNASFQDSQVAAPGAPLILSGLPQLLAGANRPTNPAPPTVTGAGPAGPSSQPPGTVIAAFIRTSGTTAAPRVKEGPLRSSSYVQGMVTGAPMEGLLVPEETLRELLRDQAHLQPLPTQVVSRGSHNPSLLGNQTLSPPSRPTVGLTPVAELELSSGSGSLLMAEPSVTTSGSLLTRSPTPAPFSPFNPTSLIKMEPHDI

As for CTGCCA, the binding signal in [1] is 1.24 fold enrichment (6-mer frequency, TF over GST control); in assay [2], 1.15 fold enrichment (6-mer frequency, TF over GST control); in [3] it was 1 fold enrichment (6-mer frequency, TF over GST control); in assay [4], 1.18 fold enrichment (6-mer frequency, TF over GST control); in assay [5], 1.25 fold enrichment (6-mer frequency, TF over GST control); in assay [6] it was 1.33 fold enrichment (6-mer frequency, TF over GST control). The binding signal was 1.03 fold enrichment (6-mer frequency, TF over GST control) in assay [7]; 1.22 fold enrichment (6-mer frequency, TF over GST control) in [8]; 1.17 fold enrichment (6-mer frequency, TF over GST control) in assay [9].
On to GAAGTT, for which the binding signal in [1] is 1.62 fold enrichment (6-mer frequency, TF over GST control); in assay [2], 1.66 fold enrichment (6-mer frequency, TF over GST control); in assay [3], 1.39 fold enrichment (6-mer frequency, TF over GST control); in assay [4], 1.76 fold enrichment (6-mer frequency, TF over GST control); in [5], 1.61 fold enrichment (6-mer frequency, TF over GST control); in assay [6], 1.52 fold enrichment (6-mer frequency, TF over GST control). Also, the binding signal in [7] was 1.58 fold enrichment (6-mer frequency, TF over GST control); in [8], 1.82 fold enrichment (6-mer frequency, TF over GST control); in [9] it was 1.63 fold enrichment (6-mer frequency, TF over GST control).
As to GTTCCC, the binding signal in assay [1] was 1.27 fold enrichment (6-mer frequency, TF over GST control); in [2], 1.22 fold enrichment (6-mer frequency, TF over GST control); in assay [3], 1.26 fold enrichment (6-mer frequency, TF over GST control); in assay [4] it was 1.38 fold enrichment (6-mer frequency, TF over GST control); in assay [5] it was 1.36 fold enrichment (6-mer frequency, TF over GST control); in assay [6], 1.19 fold enrichment (6-mer frequency, TF over GST control). Also, the binding signal is 1.12 fold enrichment (6-mer frequency, TF over GST control) in assay [7]; 1.23 fold enrichment (6-mer frequency, TF over GST control) in assay [8]; 1.39 fold enrichment (6-mer frequency, TF over GST control) in assay [9].
Regarding ACCGTC, the binding signal is 1.17 fold enrichment (6-mer frequency, TF over GST control) in assay [1]; 1.12 fold enrichment (6-mer frequency, TF over GST control) in assay [2]; 1.13 fold enrichment (6-mer frequency, TF over GST control) in assay [3]; 1.2 fold enrichment (6-mer frequency, TF over GST control) in assay [4]; 1.17 fold enrichment (6-mer frequency, TF over GST control) in assay [5]; 1.17 fold enrichment (6-mer frequency, TF over GST control) in assay [6]. Further, the binding signal in assay [7] is 1.29 fold enrichment (6-mer frequency, TF over GST control); in assay [8], 1.15 fold enrichment (6-mer frequency, TF over GST control); in [9], 1.19 fold enrichment (6-mer frequency, TF over GST control).
Turning to CTGAAG, the binding signal is 1.05 fold enrichment (6-mer frequency, TF over GST control) in assay [1]; 1.06 fold enrichment (6-mer frequency, TF over GST control) in assay [2]; 1.11 fold enrichment (6-mer frequency, TF over GST control) in [3]; 1.01 fold enrichment (6-mer frequency, TF over GST control) in assay [4]; 1.11 fold enrichment (6-mer frequency, TF over GST control) in assay [5]; 1.05 fold enrichment (6-mer frequency, TF over GST control) in assay [6]. Also, the binding signal in assay [7] was 1.09 fold enrichment (6-mer frequency, TF over GST control); in assay [8], 1.18 fold enrichment (6-mer frequency, TF over GST control); in [9] it was 1.08 fold enrichment (6-mer frequency, TF over GST control).
Consider GTCTCT, for which the binding signal in assay [1] is 1.15 fold enrichment (6-mer frequency, TF over GST control); in [2], 1.14 fold enrichment (6-mer frequency, TF over GST control); in assay [3], 1.12 fold enrichment (6-mer frequency, TF over GST control); in [4] it was 1.33 fold enrichment (6-mer frequency, TF over GST control); in [5], 1.33 fold enrichment (6-mer frequency, TF over GST control); in [6], 1.18 fold enrichment (6-mer frequency, TF over GST control). Besides, the binding signal in assay [7] is 1.24 fold enrichment (6-mer frequency, TF over GST control); in [8] it was 1.11 fold enrichment (6-mer frequency, TF over GST control); in [9], 1.27 fold enrichment (6-mer frequency, TF over GST control).
As to TGGTTC, the binding signal in assay [1] was 1.35 fold enrichment (6-mer frequency, TF over GST control); in [2], 1.44 fold enrichment (6-mer frequency, TF over GST control); in [3], 1.27 fold enrichment (6-mer frequency, TF over GST control); in assay [4] it was 1.51 fold enrichment (6-mer frequency, TF over GST control); in [5] it was 1.33 fold enrichment (6-mer frequency, TF over GST control); in [6], 1.36 fold enrichment (6-mer frequency, TF over GST control). For the same sequence, the binding signal in assay [7] was 1.33 fold enrichment (6-mer frequency, TF over GST control); in [8] it was 1.57 fold enrichment (6-mer frequency, TF over GST control); in [9], 1.38 fold enrichment (6-mer frequency, TF over GST control).

The values above are taken from paper PMC7862700, “An all-to-all approach to the identification of sequence-specific readers for epigenetic DNA modifications on cytosine”.
